PubChem BioAssay (NCI)
The panel holds about 83,000 compounds, 20% with a hit somewhere; the sample as a whole holds those more often.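 Compound tested at a single concentration for 48 hours in 96-well plates; a percent growth value below 10 was scored as active.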 Values without a mark were called inactive. The source made the active and inactive calls.

Experiments:
Assay in all cases: NCI-60 one-dose screen, 48 h (100 = growth as untreated, 0 = no growth, -100 = all killed)
[1] = test system: A549/ATCC NSCLC; details: 10 µM unless noted
[2] = test system: DU-145 prostate; details: 10 µM unless noted
[3] = test system: K-562 leukemia; details: 10 µM unless noted
[4] = test system: RXF 393 renal; details: 10 µM unless noted
[5] = test system: SF-295 CNS; details: 10 µM unless noted
[6] = test system: UACC-257 melanoma; details: 10 µM unless noted
[7] = test system: HCT-15 colon; details: 10 µM
[8] = test system: LOX IMVI melanoma; details: 10 µM unless noted
[9] = test system: SN12C renal; details: 10 µM unless noted
[10] = test system: CAKI-1 renal; details: 10 µM unless noted
[11] = test system: A498 renal; details: 10 µM unless noted
[12] = test system: HL-60(TB) leukemia; details: 10 µM unless noted
[13] = test system: MOLT-4 leukemia; details: 10 µM
[14] = test system: OVCAR-8 ovarian; details: 10 µM unless noted
[15] = test system: OVCAR-4 ovarian; details: 10 µM unless noted
[16] = test system: SK-OV-3 ovarian; details: 10 µM unless noted
[17] = test system: HS 578T breast; details: 10 µM unless noted
[18] = test system: BT-549 breast; details: 10 µM
[19] = test system: HCC-2998 colon; details: 10 µM unless noted
[20] = test system: HT29 colon; details: 10 µM unless noted

| Compound | growth [1] | growth [2] | growth [3] | growth [4] | growth [5] | growth [6] | growth [7] | growth [8] | growth [9] | growth [10] | growth [11] | growth [12] | growth [13] | growth [14] | growth [15] | growth [16] | growth [17] | growth [18] | growth [19] | growth [20] |
| --- | --- | --- | --- | --- | --- | --- | --- | --- | --- | --- | --- | --- | --- | --- | --- | --- | --- | --- | --- | --- |
| C/C(=C\c1cc(C(F)(F)F)n(-c2ccc(N)cc2)n1)[C@@H]1C[C@@H]2O[C@]2(C)CCC[C@H](C)[C@H](O)[C@@H](C)C(=O)C(C)(C)[C@@H](O)CC(=O)O1 | 1.71% (active) | -23.9% (active) | 6.37% (active) | -8.53% (active) | 2.01% (active) | 26.6% | 9.88% (active) | 4.2% (active) | 23.1% | 25.3% | -0.114% (active) | 0.265% (active) | 4.35% (active) | 0.138% (active) | 44.7% | 2.26% (active) | -11.5% (active) | -2.85% (active) | 8.18% (active) |  |
| COc1cccc2c1C(=O)c1c(O)c3c(c(O)c1C2=O)CC(O)(/C(C)=N/NC(=O)CCC(=O)N/N=C(\C)C1(O)Cc2c(O)c4c(c(O)c2C(OC2CC(N)C(O)C(C)O2)C1)C(=O)c1c(OC)cccc1C4=O)CC3OC1CC(N)C(O)C(C)O1 (stereo not given) | -30% [5 µM] (active) | -30.5% [5 µM] (active) | -60.2% [5 µM] (active) | -56.7% [5 µM] (active) | -32.8% [5 µM] (active) | -17.8% [5 µM] (active) |  | -35.3% [5 µM] (active) | -5.24% [5 µM] (active) | -44.3% [5 µM] (active) | -69.1% [5 µM] (active) | -41.9% [5 µM] (active) |  | 13.1% [5 µM] | -13.5% [5 µM] (active) | -31.4% [5 µM] (active) | -11.5% [5 µM] (active) |  | -94.5% [5 µM] (active) | -79% [5 µM] (active) |
| O1[As]2O[As]3O[As]1O[As](O2)O3 | 37.8% |  |  | -47.6% (active) | 4.61% (active) | -22.1% (active) | -23.4% (active) | 0.399% (active) | 4.31% (active) | -20.2% (active) | 2.98% (active) | 1.06% (active) | 10.7% | 4.6% (active) | 26.1% | 38% |  | -12.1% (active) | 23.3% | -21.1% (active) |
| COc1ccc(C(c2ccc(OC)cc2)C(Cl)(Cl)Cl)cc1 | 94.6% | 107% | 65.7% | 73.4% | 102% | 78.8% | 91.8% |  | 97.8% | 68.4% | 57.3% | 72.5% | 85.8% | 86.7% |  | 96.2% |  | 110% | 94.4% | 78.3% |
| C/C(=C\C(=O)O[C@H]1[C@@H]2[C@H](C)CC[C@H]2[C@]2(C)O[C@@]1(C1CCCCC1)C[C@H]2OC(=O)CO)c1ccccc1 | 40.8% | 66.1% | 23.2% | -10.1% (active) | 50.5% | 44.2% | 18.7% |  |  | -25% (active) | -83% (active) | -27.8% (active) |  | 19% | 38.5% | 59.7% | -28.1% (active) | -6.37% (active) | 25.9% | 9.35% (active) |
| Cc1cccc(N(C)c2cccc3c2C(=O)[Se]C3)c1C | 15.8% | 34.6% | 48.2% | 44.7% | 20.7% | 50.7% | 31.6% | 38.2% | 84.8% | 70.1% |  | -17.1% (active) | 67.9% | 20.2% | 40.7% | 188% | 58.8% | 52.4% | 47.5% | 9.4% (active) |
| O=C(CCl)NCNC(=O)CCl | 93.2% | 103% | 98.9% | 107% | 56.5% | 76.5% | 91.4% |  | 97.7% | 56.8% | 109% | 102% | 90.4% | 92.4% | 77.4% | 98.8% | 96.8% | 86.7% | 111% | 105% |
